# According to PubChem BioAssay AID1654 (Sanford-Burnham Center for Chemical Genomics, 2009):
# The whole screen tested about 290,000 compounds, of which about 1,500 (0.52%) were called active. Cut-off read from the data, not from the text of the source: active = inhibition above about 50%; inactive = the rest. The entries come from a sample that favours actives as a whole.
# Molecular target: Dual specificity protein phosphatase 3 (Homo sapiens) (UniProt P51452)
# Experiment: inhibition of human DUSP3 activity – biochemical, absorbance, uHTS, primary screen (AID 1654)
# [1] = recombinant VHR phosphatase, pNPP absorbance, at 13.3 µM, stronger effect = higher value
# Dual specificity protein phosphatase 3 (Homo sapiens), sequence (P51452 whole entry, looked up): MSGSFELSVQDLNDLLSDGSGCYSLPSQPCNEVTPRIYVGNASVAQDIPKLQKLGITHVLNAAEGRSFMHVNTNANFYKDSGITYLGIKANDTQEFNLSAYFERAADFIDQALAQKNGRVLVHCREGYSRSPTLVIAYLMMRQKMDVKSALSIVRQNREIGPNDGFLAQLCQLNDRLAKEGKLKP
structure (smiles),measurement,setting,value
CC(=O)Nc1ccc(S(=O)(=O)N2CCC(C(=O)NC3CC3)CC2)cc1,inhibition,[1],14.9% (inactive)
CCC(C(=O)NC1CCCC1)N(C(=O)Cn1nnc(-c2ccc(C)o2)n1)c1ccc(OC)c(OC)c1 (centres undefined),inhibition,[1],13% (inactive)
Nc1nc(SCC(=O)Nc2ccc(Cl)cc2C(F)(F)F)n[nH]1,inhibition,[1],2.5% (inactive)
CCN(C(=O)CSc1nnc(-c2ccncc2)o1)c1ccccc1,inhibition,[1],11% (inactive)
COc1cccc(OC)c1C(=O)Nc1c(C(=O)N2CCN(c3ccccn3)CC2)oc2ccccc12,inhibition,[1],52.1% (active)
COCC(=O)Nc1c(C(=O)N2CCCC2)oc2ccccc12,inhibition,[1],1% (inactive)
Cc1cc(C(=O)N2CCN(c3ccccn3)CC2)c(C)o1,inhibition,[1],-2.1% (inactive)
CCOc1ccc(CN2CCN(Cc3ccc4cc(F)ccc4n3)CC2CCO)cc1 (centres undefined),inhibition,[1],6.4% (inactive)
Cc1cccc(C(=O)OCC(=O)Nc2ccc(F)cc2)c1,inhibition,[1],8% (inactive)
Cc1cc(C)nc(-n2ncc3c2CC(c2ccc(C(C)C)cc2)CC3=O)n1 (centres undefined),inhibition,[1],1.9% (inactive)
NC(=S)Nc1c(Cl)cccc1Cl,inhibition,[1],24.6% (inactive)
CSCCNC(=O)c1ccc2nc(Cc3ccccc3F)oc2c1,inhibition,"recombinant VHR phosphatase, pNPP absorbance; at 13.3 µM; stronger effect = higher value",63.9% (inactive)
same,inhibition,"recombinant VHR phosphatase, pNPP absorbance; measured here: average of confirmation repeats; at 13.3 µM; stronger effect = higher value",2.8%
Cc1ccc(NC2CCCN(C(=O)CCc3cn[nH]c3)C2)cc1C (centres undefined),inhibition,[1],-2.7% (inactive)
CCOc1cc(/C=N/O)ccc1OCc1ccccc1F,inhibition,[1],-4.1% (inactive)
CCOc1cc(/C=N/NC(=O)OC)ccc1OCCSc1ccc(Cl)cc1,inhibition,[1],-3.8% (inactive)
CC(=O)c1nn(-c2cccc(C(F)(F)F)c2)c(=O)[nH]c1=O,inhibition,[1],-9.5% (inactive)
CN(CCO)c1ccc(/C=N/Nc2nncc3ccccc23)cc1,inhibition,[1],18.2% (inactive)
O=C(Nc1ccc(OCC(=O)N2CCOCC2)cc1)c1cc(F)c(F)cc1Cl,inhibition,[1],25.5% (inactive)
O=C1COc2ccc(S(=O)(=O)Nc3ccc(OC(F)(F)F)cc3)cc2N1,inhibition,[1],-1.9% (inactive)
COc1ccccc1NC(=O)CSc1nc2sc3c(c2c(=O)n1-c1ccccc1)CCN(C)C3,inhibition,[1],9.1% (inactive)
Cc1ccc(-c2nc(SCC(=O)Nc3ccccc3OC(F)F)c3c(C)c(C(=O)O)sc3n2)cc1,inhibition,[1],113% (active)
Cc1ccc(C)c(SCc2nc3sc(C(=O)O)c(C)c3c(=O)[nH]2)c1,inhibition,[1],7.2% (inactive)
CCOc1ccc2[nH]c(=O)c(CN(CCCO)S(=O)(=O)c3ccc(F)cc3)cc2c1,inhibition,[1],39.4% (inactive)
Cc1c(C(=O)NCCCc2ccccc2)cccc1[N+](=O)[O-],inhibition,[1],22.5% (inactive)
CCOC(=O)c1cc(S(=O)(=O)NCCc2ccc(OC)c(OC)c2)cn1C,inhibition,[1],55.6% (active)
CCCn1cc(S(=O)(=O)c2ccc(C)cc2)c(=O)c2cc(OCC)ccc21,inhibition,[1],-25.6% (inactive)
COc1cc(Cl)ccc1OCc1cc(C(=O)N(C)CCc2c(C)n[nH]c2C)no1,inhibition,[1],1.6% (inactive)
CCc1ccc(N2CC(C(=O)NC3=NCCS3)CC2=O)cc1 (centres undefined),inhibition,[1],54.4% (active)
CN(C)CCN(C(=O)C1=COCCO1)c1nc2ccc(Cl)cc2s1,inhibition,[1],17.5% (inactive)
Cc1cccc(N2CCN(C(C)C(=O)N3CCc4ccccc43)CC2)c1C (centres undefined),inhibition,[1],52.9% (active)
CN(C(=O)c1ccccc1)c1nccnc1C#N,inhibition,[1],25% (inactive)
COc1cc(C(=O)NCc2ccc(-n3cccc3)cc2)cc(OC)c1OC,inhibition,[1],33.3% (inactive)
Cc1cc(C)c(S(=O)(=O)c2ccc(F)cc2C)c(=O)[nH]1,inhibition,[1],-16.2% (inactive)
Cc1cc(C)nc(SC2CCCCC2NS(=O)(=O)c2ccc(Cl)cc2)n1 (centres undefined),inhibition,[1],1.5% (inactive)
COCCN(C(=S)Nc1cccc(Cl)c1C)C(C)c1ccco1 (centres undefined),inhibition,[1],19.1% (inactive)
Cc1ccc(NC(=O)c2nc[nH]c2C(=O)N[C@@H](CCCCNC(=O)OC(C)(C)C)C(=O)OC(C)(C)C)cc1,inhibition,[1],-0.7% (inactive)
CCCn1nnnc1NCc1ccc(CC)cc1,inhibition,[1],10.8% (inactive)
O=C(NCCOc1cccnc1)c1ccc(OC2CCN(Cc3ccccn3)CC2)cc1,inhibition,[1],18.5% (inactive)
COc1cc(C(=O)N2CCN(C3CCC(C)CC3)CC2)cc(OC)c1OC (centres undefined),inhibition,[1],16.6% (inactive)
Cc1c(CCC(=O)O)c(=O)oc2c(C)c(OCc3ccccc3Cl)ccc12,inhibition,[1],57.3% (active)
NC(=O)N1CCc2ccccc21,inhibition,[1],30.9% (inactive)
O=S(=O)(c1ccc2c(c1)OCCO2)N1CCc2ccccc21,inhibition,[1],13.6% (inactive)
O=C(/C=C/Nc1ccc(S(=O)(=O)Nc2cnc3ccccc3n2)cc1)c1cccnc1,inhibition,[1],16.5% (inactive)
CCOc1ccc2[nH]c(C(=O)N/N=C/c3cccc(OC)c3OC)cc2c1,inhibition,[1],26.8% (inactive)
CCOC(=O)C1CCN(C(=O)COc2cccc3ccccc23)CC1,inhibition,[1],1.1% (inactive)
CC(=O)Nc1ccc(Nc2ncnc3c2nnn3Cc2ccccc2Cl)cc1,inhibition,[1],52% (active)
CCOc1ncccc1C(=O)N(C)CC(=O)Nc1ccc(F)cc1,inhibition,[1],59.9% (active)
CC(C)CCNC(=O)C1CCCN(S(=O)(=O)c2ccc(F)cc2)C1 (centres undefined),inhibition,[1],53.4% (active)
CCc1ccc(CNC(=O)C2CCN(c3nnc(C)c4c(C)n(-c5ccc(C)cc5)nc34)CC2)cc1,inhibition,[1],-20.3% (inactive)
CC(Sc1nnc(-c2ccccc2F)n1C1CC1)C(N)=O (centres undefined),inhibition,[1],11.3% (inactive)
COc1ccc(CCc2nc(-c3cccs3)no2)cc1,inhibition,[1],-3.6% (inactive)
Cc1c(CCC(=O)O)c(=O)oc2cc(OCc3ccc(Br)cc3)ccc12,inhibition,[1],2.4% (inactive)
Cc1ccc(NC(=S)N(Cc2ccco2)C(C)c2cccs2)cc1 (centres undefined),inhibition,[1],20.7% (inactive)
Cc1ccc(S(=O)(=O)NCC(=O)N2CCOCCOCCOCCOCC2)cc1,inhibition,[1],33.9% (inactive)
CCCCC(=O)NCc1ccc(F)cc1,inhibition,[1],-4.1% (inactive)
CCN(CC)c1ccc(/C=N/NC(=O)CNC(=O)c2cccnc2)cc1,inhibition,[1],-4.7% (inactive)
Cc1ccccc1NC(=O)CN1C(=O)N/C(=C\c2cccn2-c2cccc(C(=O)O)c2)C1=O,inhibition,[1],35.6% (inactive)
COc1ccc2[nH]c(C(=O)N/N=C/c3cc(OC)c(OC)c(OC)c3)cc2c1,inhibition,[1],14.1% (inactive)
Cc1ccc(C(NC(=O)N2CCCC2)C(Cl)(Cl)Cl)cc1F (centres undefined),inhibition,[1],51.3% (active)
Clc1ccc(Nc2ncnc3c2nnn3Cc2ccccc2)cc1,inhibition,[1],16.3% (inactive)
CCN(CC)CCCNC(=O)Cn1cnc2sc(C)c(S(=O)(=O)N3CCN(c4ncccn4)CC3)c2c1=O,inhibition,[1],7.7% (inactive)
CCCn1c(C(O)c2cc(OC)ccc2OC)nc2ccccc21 (centres undefined),inhibition,[1],6.4% (inactive)
O=C(O)c1cc(S(=O)(=O)N(Cc2ccccc2)c2ccccc2)ccc1Cl,inhibition,[1],10.4% (inactive)
CN(C)S(=O)(=O)N1CCC(Oc2cccc(C(=O)NCCCC3CCCC3)c2)CC1,inhibition,[1],-1.9% (inactive)
CS(=O)(=O)C1=NN2C(=N)/C(=C\c3ccc(OCCOc4ccccc4)cc3)C(=O)N=C2S1,inhibition,[1],26.8% (inactive)
C/C(=N/O)c1ccc(N2C(=O)C3C4C=CC(C3C2=O)C2C3C(=O)N(c5ccc(/C(C)=N/O)cc5)C(=O)C3C42)cc1 (centres undefined),inhibition,[1],-7.1% (inactive)
COc1ccc(N2CCN(C(C)=C3C(=O)c4ccccc4C3=O)CC2)cc1,inhibition,[1],30.2% (inactive)
CCc1ccc(NC(=O)CN2CCC(C(=O)c3ccc(OC)cc3)CC2)cc1,inhibition,[1],52% (active)
O=c1c(-c2cccc(Cl)c2)c[nH]n1-c1ccccc1,inhibition,[1],12.5% (inactive)
COc1cccc(-c2coc3cc4oc(=O)c(CC(=O)O)c(C)c4cc23)c1,inhibition,[1],57.3% (active)
Cc1ccc(NC(=S)N(CCCN2CCC(C)CC2)Cc2ccco2)cc1,inhibition,[1],53.6% (active)
CCC(C)c1ccccc1NC(=O)CN(C)CC(=O)Nc1ccccc1SC (centres undefined),inhibition,[1],-2.9% (inactive)
COc1ccc(Nc2cc(=O)oc3ccccc23)cc1,inhibition,[1],11.9% (inactive)
Cc1ccc(-c2ccnc3[nH]n(-c4ccccc4)c(=O)c23)cc1,inhibition,[1],60% (active)
Cc1noc(C)c1CCC(=O)N1CCCC(CO)(Cc2ccccc2)C1 (centres undefined),inhibition,[1],5.7% (inactive)
Cc1ccc2c(c1)N(CC(=O)N1CCCC(C)C1)C(=O)CO2 (centres undefined),inhibition,[1],7.4% (inactive)
CC1CCCCC1NC(=O)c1cn(C)c2ccc(S(=O)(=O)N3CCOCC3)cc2c1=O (centres undefined),inhibition,[1],5.7% (inactive)
Cn1nnc(NC(=S)NC(=O)c2ccccc2)n1,inhibition,[1],8.5% (inactive)
CC(C)CC(=O)NC(=S)NNC(=O)c1cccc([N+](=O)[O-])c1,inhibition,[1],-16.7% (inactive)
Cc1cc(C)c(S(=O)(=O)c2cc(F)ccc2C)c(=O)[nH]1,inhibition,[1],56.9% (active)
Cc1ccc(NC(=O)C2CCCN2S(=O)(=O)c2cccc3cccnc23)c(C)c1 (centres undefined),inhibition,[1],-0.7% (inactive)
COc1ccc(OC)c(NC(=O)C2CCCN2S(=O)(=O)c2cccc3nsnc23)c1 (centres undefined),inhibition,[1],19% (inactive)
CCC(CC)C(=O)N1CCN(c2cccc(C)c2C)CC1,inhibition,[1],-4.1% (inactive)
NNC(=O)c1nnn(-c2nonc2N)c1CN1CCCC1,inhibition,[1],52.8% (active)
Cc1ccc(S(=O)(=O)N2CCC(C(=O)N[C@@H](C)C(=O)NCCc3ccccc3)CC2)cc1,inhibition,[1],6.2% (inactive)
COc1cc2c(cc1OC)CN(C(=O)c1cc(S(=O)(=O)N3CCCCC3)ccc1Cl)CC2,inhibition,[1],8.6% (inactive)
C[C@H](NC(=O)C1CCN(S(=O)(=O)c2ccccc2)CC1)C(=O)NCc1ccccc1,inhibition,[1],52.3% (active)
COc1ccccc1OCCOc1ccc(/C=C2\C(=N)N3N=C(C)SC3=NC2=O)cc1,inhibition,[1],59.3% (active)
O=C(O)C1CCC(CNS(=O)(=O)c2ccc(Br)cc2)CC1 (centres undefined),inhibition,[1],13.3% (inactive)
CCc1cc(-c2nnc(SCC(=O)NC3CC3)n2C)cs1,inhibition,[1],24% (inactive)
COc1cc(C(=S)NCc2ccccc2)cc(Br)c1O,inhibition,[1],25.9% (inactive)
CC(=O)c1ccc(NC(=O)CCc2nnc3ccc(NCc4ccco4)nn23)cc1,inhibition,[1],-9.1% (inactive)
COc1ccc(N2CCN(C(=O)c3ccc(N4CCCCS4(=O)=O)cc3)CC2)cc1,inhibition,[1],21.1% (inactive)
CCc1ccccc1NC(=O)/C(=C/c1ccccc1)c1ccccc1,inhibition,[1],-11.5% (inactive)
COc1cccc(CNCc2ccc3c(c2)OCO3)c1,inhibition,[1],3.6% (inactive)
CCn1cc(S(=O)(=O)c2cccc(C)c2)c(=O)c2cc(F)c(N3CCN(C)CC3)cc21,inhibition,[1],5.7% (inactive)
COc1cc2c(cc1OC)C(C)N(S(=O)(=O)c1cnc(Cl)c(Cl)c1)CC2 (centres undefined),inhibition,[1],51.2% (active)
CCCCOP(=O)(c1ccc(N(C)C)cc1)C(O)c1cc(OC)ccc1OC (centres undefined),inhibition,[1],6.1% (inactive)
Cc1c(CC(=O)N2CCN(C(=O)C3COc4ccccc4O3)CC2)c(=O)oc2c(O)c(O)ccc12 (centres undefined),inhibition,[1],9.7% (inactive)
Cc1ccc(C2C3=C(Nc4[nH]n(-c5ccccc5)c(=O)c42)c2ccccc2C3=O)cc1 (centres undefined),inhibition,[1],1.7% (inactive)
O=C(Nc1nnc(-c2ccc(Cl)cc2)o1)c1ccccc1Br,inhibition,[1],41.9% (inactive)
Cc1nc(Nc2ccc3c(c2)OCCO3)c2nnn(Cc3ccccc3Cl)c2n1,inhibition,[1],18.2% (inactive)
COc1ccc(OC)c(C(O)c2nc3ccccc3n2C)c1 (centres undefined),inhibition,[1],57% (active)
CC1CN(C(=S)Nc2ccc(Br)cc2Cl)CC(C)O1 (centres undefined),inhibition,[1],15% (inactive)
CN(C(=O)COC(=O)CNC(=O)C12CC3CC(CC(C3)C1)C2)c1ccccc1,inhibition,[1],14.5% (inactive)
COc1ccc(S(=O)(=O)N2CCC(C(=O)N3CCCC3)CC2)cc1C,inhibition,[1],-11.4% (inactive)
CCOc1ncccc1C(=O)N(CC)CC(=O)Nc1ccc(NC(C)=O)cc1,inhibition,[1],1.3% (inactive)
COc1cc(S(=O)(=O)N2CCN=C2c2ccccc2)ccc1Cl,inhibition,[1],47.5% (inactive)
